# Test results as given in PubChem BioAssay AID449762 (Southern Research Specialized Biocontainment Screening …, 2010).
# Among all 330,000 compounds or so, about 1,900 (0.58%) were called active. Not shown: some 4% with an inconclusive outcome. The list is a sample of the results. Results with a measured potency or affinity are listed apart. Unmarked numbers belong to inactive results. Cut-off read from the data, not from the text of the source: inconclusive = inhibition above about 70% without an active follow-up result; inactive = below that.
# Assay: M. tuberculosis growth inhibition, HTS (AID 449762);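 note: bacterial growth assessed after seven days of incubation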
# Conditions: M. tuberculosis H37Rv growth inhibition, 7H9 media; at 25 µM; stronger effect = higher value
row,SMILES,inhibition
1,Clc1ccc(OCCOCCN2CCCCC2)c(Br)c1,-2.44%
2,CC(C)N1CCN(Cc2cccn2-c2cccnc2)CC1CCO (stereo not drawn),-3.04%
3,CCOC(=O)C1(CCc2ccccc2)CCN(Cc2ccc(NC(C)=O)cc2)CC1,-6.26%
4,COc1cc2ncnc(NCc3ccccc3F)c2cc1OC,4.17%
5,CCc1ccc2[nH]c(=O)c(C(c3nnnn3CCOC)N3CCN(c4ccccc4)CC3)cc2c1 (stereo not drawn),-6.34%
6,COc1ccc2cc(C(c3nnnn3CCc3ccccc3)N3CCC(O)CC3)c(=O)[nH]c2c1 (stereo not drawn),-12.3%
7,COc1cccc(OC)c1C(=O)NC(=S)N1CCCCC1c1cccnc1 (stereo not drawn),-6.76%
8,O=C(CCC(=O)c1cccs1)OCC(=O)c1ccc(F)cc1,1.25%
9,Cc1nn(Cc2ccccc2)c(C)c1C(=O)OCC(=O)c1cc(C)n(C2CC2)c1C,63.9%
10,COCCn1c(C)cc(C(=O)COC(=O)c2c(C)nn(Cc3ccccc3)c2C)c1C,20.6%
11,CSc1ccc(C(=O)C2CCCN(Cc3cccn3-c3cccnc3)C2)cc1 (stereo not drawn),9.15%
12,O=C(c1ccc2c(c1)OCO2)N1CCc2ccccc21,-5.13%
13,Cc1nc(SCC(=O)c2cc3ccccc3oc2=O)c(C#N)c(-c2ccccc2)c1C(=O)Nc1ccccc1,17.1%
14,Cc1nc(SCC(=O)c2cc3ccccc3oc2=O)c(C#N)c(-c2cccs2)c1C(=O)Nc1ccccc1,3.9%
15,Cc1nc(NC(=O)c2ccccc2)sc1-c1csc(Nc2ccc(Cl)cc2Cl)n1,6.01%
16,COc1ccccc1Nc1nc(-c2sc(NC(=O)CC(C)C)nc2C)cs1,1.91%
17,Cc1ccc(C(C)C)c(OCC(=O)Nc2ccc(N3CCN(S(C)(=O)=O)CC3)cc2)c1,-4.74%
18,CCCCCCSc1ccc([C@H]2N[C@@](CC(C)C)(C(=O)OC)[C@H]3C(=O)N(CC)C(=O)[C@@H]23)cc1,-1.98%
19,COc1cc(NC(=S)NCCc2ccccc2)c(OC)cc1NC(=O)CC(C)C,-2.92%
20,CN1C(=S)SC(N(O)C(=O)Nc2cccc3ccccc23)C1(C)C (stereo not drawn),3.28%

row,SMILES,inhibition
1,CN1C(=S)SC(N(O)C(=O)Nc2ccccc2)C1(C)C (stereo not drawn),-1.59%
2,CC1=CSC2=NS(=O)(=O)CCN12,-1.32%
3,COCCCNC(=O)c1c[nH]c2ccc(S(=O)(=O)N3CCC4(CC3)OCCO4)cc2c1=O,-4.78%
4,COc1ccc(-c2nnn(CC(=O)NC(=O)NC3CCCCC3)n2)cc1OC,-0.345%
5,O=C(Cn1nnc(-c2cccs2)n1)OC1CCCCC1,4.15%
6,O=C(NC(=S)NC1CCS(=O)(=O)C1)c1ccccc1 (stereo not drawn),-12%
7,Cc1c(C(=O)N2CCC3(CC2)OCCO3)sc2ncnc(N3CCc4ccccc4C3)c12,-0.89%
8,CC(C)CCn1nnnc1C(c1ccccc1)N1CCN(C)CC1 (stereo not drawn),5.26%
9,O=C(CNS(=O)(=O)c1cccs1)N1CCN(c2ccccn2)CC1,4.15%
10,CCOC(=O)N1CCN(C(=O)C2CCN(c3nnc(-n4cccc4)s3)CC2)CC1,-4.54%
11,O=C(C1CCN(c2nnc(-n3cccc3)s2)CC1)N1CCOCC1,-4.62%
12,CC1=NN(C(N)=S)C(=O)C1N=Nc1ccc(Br)cc1 (stereo not drawn),58.6%
13,CC1=NN(C(N)=S)C(=O)C1N=Nc1ccc(S(N)(=O)=O)cc1 (stereo not drawn),0.37%
14,Cc1ccc(S(=O)(=O)Nc2ccc3ccccc3n2)cc1,0.36%
15,COc1ccccc1-c1cc2nc(C)c(CCC(=O)NC(C)CCc3ccco3)c(C)n2n1 (stereo not drawn),2.39%
16,Cc1nc2cc(-c3cccc(F)c3)nn2c(C)c1CCC(=O)NC(C)CCc1ccco1 (stereo not drawn),-9.87%
17,O=c1cc(O)nc(SCc2ccc(Cl)cc2)[nH]1,-0.2%
18,COc1cc(-c2nnc(CSc3nnc(N)s3)o2)cc(OC)c1OC,-0.69%
19,Cc1nc(-n2nnc3ccccc32)c2c3c(sc2n1)CCCC3,4.15%
20,CCCc1cc(=O)n2[nH]c(C)c(-c3ccc(OC)cc3)c2n1,35.8%

row,SMILES,inhibition
1,Cc1cc(=O)n2[nH]c(C)c(-c3ccc(Cl)cc3)c2n1,-1.1%
2,Cc1cc(NC(=O)Cn2nnc(-c3ccccc3NC(=O)c3ccccc3F)n2)no1,-4.78%
3,CCOC(=O)c1cnc(Nc2nc3ccccc3o2)nc1CSc1ncccn1,0.71%
4,CCCc1nc(Nc2nc3ccccc3o2)nc(C)c1C(=O)OCC,-21.6%
5,Cc1nnc(SCC(=O)N(Cc2ccccc2)C(C)(C)C)[nH]c1=O,3.28%
6,O=C1c2ccccc2C(=O)N1Cc1ccc2c(c1)OCO2,4.9%
7,CC(C(=O)NC1CCCC1)N1C(=O)c2cccc3cccc1c23 (stereo not drawn),-3.8%
8,CCOC(=O)c1cnc(-n2nc(C)cc2C)nc1Nc1cccc(C(=O)O)c1,19.4%
9,CCOC(=O)c1cnc(-n2nc(C)cc2C)nc1Nc1ccc(O)cc1,-2.03%
10,COc1ccc(CN2CCn3ncc(C(=O)Nc4cccc(C)c4)c3C2=O)cc1,3.51%
11,COc1ccc(C(CNC(=O)C2CC2)N(C)C)cc1 (stereo not drawn),-15.1%
12,CCSc1nnc(C)n1-c1ccc(C(=O)O)cc1,-3.32%
13,O=C1c2ccc(-c3nc4ccccc4o3)cc2C(=O)N1Cc1cccnc1,6.12%
14,CCc1ccc(OCC(=O)Nc2ccc(-c3nc4ccccc4o3)c(O)c2)cc1,-3.85%
15,CC(C)NC(=O)c1ccc(-n2c(=S)[nH]c3ccccc3c2=O)cc1,-2.47%
16,CCN(CC)S(=O)(=O)c1ccc(N2CCCC2)c(NC(=O)c2nn(C)c(=O)c3ccccc23)c1,-4.45%
17,CCN(CC)S(=O)(=O)c1ccc2[nH]cc(C(=O)NCCc3ccccc3)c(=O)c2c1,4.1%
18,CCN(CC)S(=O)(=O)c1ccc2[nH]cc(C(=O)NCCN3CCCCCC3)c(=O)c2c1,-8.55%
